# Laboratory results taken from PubChem BioAssay.
# Calls of active or inactive are those of the source.
# Experiments:
# [1] = compounds binding Alexa647 anti-His antibody – biochemical, small-molecule microarray, 635 nm fluorescence, artefact control for SMM control protein annotation, primary screen (AID 1128); settings: higher = more signal;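 also: score merges feature fluorescence with signal-to-noise for each printed compound spot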
# [2] = tested on: Human papillomavirus type 1a E7 protein (residues 1-88); test: HPV1a E7 small-molecule binders, primary screen, biochemical, small-molecule microarray, residues 1-88, 635 nm (AID 1129); settings: small-molecule microarray binding, fluorescence 635 nm; higher = more signal
# [3] = target: Focal adhesion kinase 1 (Homo sapiens) (UniProt Q05397); test: PTK2 protein binding on printed compound slides – biochemical, small-molecule microarray, 635/667 nm fluorescence, BSA, DTT, primary screen (AID 1130); settings: 635 nm fluorescence, higher = more signal;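 also: composite of spot emission at 667 nm and signal to noise over triplicate slides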
# Chain of Focal adhesion kinase 1 (Homo sapiens) (Q05397 whole entry, looked up): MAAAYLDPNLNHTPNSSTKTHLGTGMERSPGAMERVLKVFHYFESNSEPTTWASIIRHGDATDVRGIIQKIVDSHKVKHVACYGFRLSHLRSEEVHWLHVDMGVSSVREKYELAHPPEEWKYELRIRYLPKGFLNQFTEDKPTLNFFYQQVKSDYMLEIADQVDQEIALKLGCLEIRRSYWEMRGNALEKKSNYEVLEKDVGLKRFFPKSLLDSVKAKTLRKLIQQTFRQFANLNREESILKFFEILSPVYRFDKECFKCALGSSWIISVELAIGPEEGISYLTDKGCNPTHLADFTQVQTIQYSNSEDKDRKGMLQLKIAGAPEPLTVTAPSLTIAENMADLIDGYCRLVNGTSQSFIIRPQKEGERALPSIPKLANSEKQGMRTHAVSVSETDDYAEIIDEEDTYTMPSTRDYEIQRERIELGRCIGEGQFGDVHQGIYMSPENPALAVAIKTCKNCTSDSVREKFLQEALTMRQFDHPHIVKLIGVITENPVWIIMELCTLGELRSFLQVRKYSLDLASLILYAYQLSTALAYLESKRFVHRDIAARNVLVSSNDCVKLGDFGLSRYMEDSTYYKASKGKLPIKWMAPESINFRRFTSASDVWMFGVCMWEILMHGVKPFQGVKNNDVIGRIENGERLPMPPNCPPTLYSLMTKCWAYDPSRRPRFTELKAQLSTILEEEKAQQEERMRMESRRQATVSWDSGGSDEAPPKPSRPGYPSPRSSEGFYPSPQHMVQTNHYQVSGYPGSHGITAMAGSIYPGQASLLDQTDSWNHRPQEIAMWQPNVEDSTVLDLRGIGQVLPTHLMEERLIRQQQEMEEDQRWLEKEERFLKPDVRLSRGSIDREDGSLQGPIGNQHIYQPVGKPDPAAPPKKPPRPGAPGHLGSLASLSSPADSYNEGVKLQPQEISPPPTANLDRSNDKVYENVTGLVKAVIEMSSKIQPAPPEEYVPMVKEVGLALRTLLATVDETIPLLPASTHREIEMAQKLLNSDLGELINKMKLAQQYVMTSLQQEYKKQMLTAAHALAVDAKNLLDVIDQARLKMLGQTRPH
# [4] = tested on: Fibrinogen (Alexa647-labelled); test: Alexa647-fibrinogen binding to printed small molecules – biochemical, small-molecule microarray, 635/667 nm fluorescence, artefact control for SMM control-protein annotation, profiling panel (AID 1131); settings: fibrinogen-A647 binding fluorescence, higher = more signal;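 also: z-score merges 667 nm fluorescence with per-spot signal-to-noise over triplicate slides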
# [5] = target: Follistatin (Homo sapiens) (UniProt P19883); test: FST protein binding to printed compounds – biochemical, small-molecule microarray, 635/667 nm fluorescence, primary screen (AID 1132); settings: 635 nm fluorescence, higher = more signal
# Chain of Follistatin (Homo sapiens) (P19883 whole entry, looked up): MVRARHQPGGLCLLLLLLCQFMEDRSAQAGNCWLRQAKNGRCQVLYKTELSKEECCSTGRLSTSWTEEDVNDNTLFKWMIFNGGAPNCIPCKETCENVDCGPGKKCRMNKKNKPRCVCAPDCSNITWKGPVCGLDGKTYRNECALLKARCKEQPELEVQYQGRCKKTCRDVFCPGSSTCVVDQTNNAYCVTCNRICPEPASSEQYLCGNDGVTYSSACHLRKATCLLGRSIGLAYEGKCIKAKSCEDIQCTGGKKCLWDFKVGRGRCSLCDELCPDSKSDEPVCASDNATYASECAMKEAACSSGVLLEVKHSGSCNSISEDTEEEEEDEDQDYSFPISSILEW
# [6] = target: Fibroblast growth factor 2 (Homo sapiens) (UniProt P09038); test: basic fibroblast growth factor binding to printed compounds – biochemical, small-molecule microarray, 635/667 nm fluorescence, primary screen (AID 1133); settings: FGF2, fluorescence 635/667, higher = more signal
# Chain of Fibroblast growth factor 2 (Homo sapiens) (P09038 whole entry, looked up): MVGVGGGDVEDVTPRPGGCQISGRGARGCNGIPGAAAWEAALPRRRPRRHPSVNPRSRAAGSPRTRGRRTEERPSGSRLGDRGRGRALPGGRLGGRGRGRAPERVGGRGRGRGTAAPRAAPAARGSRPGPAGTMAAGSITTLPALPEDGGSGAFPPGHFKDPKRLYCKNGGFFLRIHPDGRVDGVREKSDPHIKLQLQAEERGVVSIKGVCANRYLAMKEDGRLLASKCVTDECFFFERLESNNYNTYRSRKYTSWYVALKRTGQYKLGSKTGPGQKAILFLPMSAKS
# [7] = JC-1 mitochondrial potential readout, lung cancer cells – cell-based, A549, JC-1 fluorescence, basal, 24 h, 100 nL, profiling panel (AID 1138); settings: higher = more signal;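 also: A549 lung adenocarcinoma cells under basal conditions with no added stimulus; test concentration not given here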
# Lefty1 = Lefty1 protein binding to printed compounds – biochemical, small-molecule microarray, 635/667 nm fluorescence, primary screen (AID 1139); settings: fluorescence 635/667, higher = more signal
# [8] = tested on: wheat germ agglutinin (Triticum aestivum), Alexa647-labelled; test: Alexa647-WGA lectin binding to printed small molecules – biochemical, small-molecule microarray, 635/667 nm fluorescence, artefact control for SMM control-protein annotation, profiling panel (AID 1140); settings: WGA-A647 binding, 635 nm fluorescence, higher = more signal;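 also: score merges 667 nm feature emission with signal to noise over triplicate slides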
# [9] = target: Luciferin 4-monooxygenase (Photinus pyralis) (UniProt P08659); test: inhibition of purified Photinus pyralis luciferase – biochemical, luminescence, purified enzyme, 2006 set, primary screen (AID 1141); settings: purified firefly luciferase, SteadyGlo luminescence, 30 min; higher = more signal, called active from +8 up or from −8 down;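 also: cell-free assay with purified firefly luciferase at 100 ng per well in PBS; test concentration not given here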
# Chain of Luciferin 4-monooxygenase (Photinus pyralis) (P08659 whole entry, looked up): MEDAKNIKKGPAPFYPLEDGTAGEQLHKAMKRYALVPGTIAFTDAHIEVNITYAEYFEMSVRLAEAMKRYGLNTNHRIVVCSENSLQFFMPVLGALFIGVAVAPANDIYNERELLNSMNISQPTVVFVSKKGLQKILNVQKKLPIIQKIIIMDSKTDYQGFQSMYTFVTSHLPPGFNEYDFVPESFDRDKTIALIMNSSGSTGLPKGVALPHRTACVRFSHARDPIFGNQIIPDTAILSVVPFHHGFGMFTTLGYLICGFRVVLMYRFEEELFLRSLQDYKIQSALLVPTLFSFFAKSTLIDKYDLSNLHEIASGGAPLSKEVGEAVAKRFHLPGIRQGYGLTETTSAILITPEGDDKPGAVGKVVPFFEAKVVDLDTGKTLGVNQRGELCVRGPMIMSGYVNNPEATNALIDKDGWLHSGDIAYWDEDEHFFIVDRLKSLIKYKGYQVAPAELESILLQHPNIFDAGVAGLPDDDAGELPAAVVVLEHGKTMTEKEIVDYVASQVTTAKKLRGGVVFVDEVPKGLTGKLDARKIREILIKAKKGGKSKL
Structure (SMILES),composite z-score [1],composite z-score [2],composite z-score [3],composite z-score [4],composite z-score [5],composite z-score [6],z-score [7],composite z-score (Lefty1),composite z-score [8],z-score [9]
C[C@@H]1CC[C@H]2C(=O)N3CCC[C@H]3C(=O)N2[C@H]1c1ccc(Br)cc1,0.136,-0.366,0.335,0.0658,0.162,0.36,1.68,0.724,-0.169,-1.02 (inactive)
C=CCOC(=O)[C@@H]1[C@H]2C(=O)O[C@H](c3ccccc3)[C@H](c3ccccc3)N2[C@H](c2ccc(OCCOC(=O)[C@H]3C[C@H]4C(=O)N[C@@H](CCCCNC(C)=O)C(=O)N4[C@H]3c3ccc(O)cc3)cc2)[C@@]12C(=O)Nc1ccc(I)cc12,1.21,0.894,-0.145,0.852,1.08,1.7,-0.815,1.08,0.115,-0.608 (inactive)
O=C(NCc1ccccc1)[C@@]1(Cc2ccccc2)COC(c2ccc(OCCCO)cc2)=N1,2.46,1.17,0.773,0.838,0.0985,-0.238,-1.56,-0.554,0.449,-0.603 (inactive)
COC(=O)[C@H]1[C@@H]2COc3ccccc3[C@H]2N[C@H]1C(=O)OC,-0.0432,0.0902,0.404,0.428,0.214,0.446,0.603,0.171,0.274,-1.37 (inactive)
O=C1O[C@H](c2ccccc2)[C@H](c2ccccc2)N2[C@H]1[C@@H](C(=O)NC[C@H](O)c1ccccc1)[C@]1(C(=O)Nc3ccc(C#CC4(O)CCCCCC4)cc31)[C@H]2c1ccc(OCCO)cc1,2.52,1.2,0.285,0.641,1.06,1.04,-1.2,-0.0254,0.959,-1.23 (inactive)
O=C1OCCC/C=C\[C@H]2OC34C=CCN(CCN5CCOCC5)C(=O)[C@H]3N(CCCCCO)C(=O)[C@@H]4C12 (stereo not given in full),-0.265,-2.02,-1.29,-1.25,-0.267,-0.821,-0.203,-0.84,-0.858,0.32 (inactive)
COc1ccc(NN2C(C(O)c3cc(OC)c(OC)c(OC)c3)C=CC3C(=O)N(C4CCCCC4)C(=O)C32)cc1 (stereo not given),0.717,1.21,1.06,0.965,0.412,-0.418,0.469,0.133,1.22,0.582 (inactive)
Cc1ccc(S[C@]2(C(=O)O)CC(=O)N(Cc3ccccc3)[C@@H]2c2ccc(CO)cc2)cc1,-0.846,0.0745,-0.412,0.0619,-0.256,0.0167,1.31,-0.532,0.0681,-1.32 (inactive)
C[C@@H]1C=CCC(=O)OC[C@H]2O[C@@H](C=C[C@@H]2O)[C@H](C)C=CCC(=O)OC[C@H]2O[C@H]1C=C[C@@H]2O,0.106,-0.145,-0.095,-0.282,1.53,1.83,0.307,1.75,-0.312,-0.304 (inactive)
CN1CCC(CCCO)=CC1C1CC1 (stereo not given),0.346,-0.256,-0.233,-0.146,0.803,0.923,0.949,1.12,-0.59,-0.703 (inactive)
CN(C)CCCC[C@@H]1NC(=O)[C@@H]2C[C@H](C(=O)O)[C@H](c3ccc(O)cc3)N2C1=O,1.34,0.704,0.324,0.166,1.37,1.35,-0.0467,1.64,0.176,-0.486 (inactive)
CN(C)CCCC[C@@H]1NC(=O)[C@@H]2C[C@H](C(=O)NCCCCCNC(=O)CS)[C@H](c3ccc(O)cc3)N2C1=O,1.12,1.19,-0.0662,0.946,1.52,1.65,1.3,1.65,1.23,-1.11 (inactive)
CC(C)[Si](OCC[C@H]1O[C@]2(C(=O)N(Cc3ccccc3)c3ccccc32)[C@@H](C)[C@@H]1[Si](C)(C)O)(C(C)C)C(C)C,-0.197,-0.694,0.104,0.618,0.122,-0.206,-0.761,0.218,0.128,-0.183 (inactive)
C[C@H]1COC(=O)[C@H](Cc2ccccc2)NC(=O)[C@@H](C)COC(=O)[C@H](Cc2ccccc2)NC1=O,1.46,1.12,0.327,0.194,0.593,0.635,1.04,1.03,0.523,-0.443 (inactive)
C=CCC(OC(C)=O)[C@@H]1[C@@H](N(Cc2cccc3ccccc23)C(=O)Cc2ccc(F)cc2)c2cc(OCCCO)ccc2N1C(=O)Cc1ccc2ccccc2c1 (stereo not given in full),-0.404,-0.329,0.317,-0.175,0.0802,-0.391,0.331,-0.258,0.191,0.693 (inactive)
